For this test, the target named is GST-Hu-p50 (Homo sapiens, UniProt P19838 7-356). As to the kind of experiment: protein-binding microarray (PBM); PBM: ~300 nM protein, 6 mM HEPES pH 7.8, 80 mM KCl, 0.5 mM EDTA, 0.5 mM EGTA, 6% glycerol, 35 ng/ul poly-dIdC, 1% milk, 1 h, room temperature; Ap Aiptasia and Nv Nematostella (sea anemones) / Co Capsaspora / Aq Amphimedon (sponge) / Dm Drosophila / Hu human; RHD is the Rel homology domain; high values mean tight binding. As to conditions: dsDNA, one strand shown.
Chain of GST-Hu-p50 (P19838 7-356): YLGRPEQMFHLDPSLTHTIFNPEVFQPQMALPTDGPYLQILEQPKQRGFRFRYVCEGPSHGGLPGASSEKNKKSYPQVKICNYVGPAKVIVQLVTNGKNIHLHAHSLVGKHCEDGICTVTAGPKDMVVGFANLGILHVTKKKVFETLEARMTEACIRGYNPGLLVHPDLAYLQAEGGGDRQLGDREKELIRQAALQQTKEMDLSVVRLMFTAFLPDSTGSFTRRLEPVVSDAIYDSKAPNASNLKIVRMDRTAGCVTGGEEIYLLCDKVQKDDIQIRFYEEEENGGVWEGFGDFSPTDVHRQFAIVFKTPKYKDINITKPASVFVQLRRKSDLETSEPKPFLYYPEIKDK
For the sequence “CCGATTAACATCACCATTTTCCCTGATGTTAATCGGGTCTTGATTCGCTTGACGCTGCTG”, the binding signal worked out at 3.64 z-score.
Turning to “CCGATTAACATCATTAGGGAAAATGATGTTAATCGGGTCTTGATTCGCTTGACGCTGCTG”, the binding signal was 4.64 z-score.
“CCGATTAACATCACCCATTTCCGTGATGTTAATCGGGTCTTGATTCGCTTGACGCTGCTG” came in with a binding signal of 1.88 z-score.
With “CCGATTAACATCAAATTCTCCCCTGATGTTAATCGGGTCTTGATTCGCTTGACGCTGCTG”, the binding signal was determined as 5.07 z-score.
The sequence “CCGATTAACATCACGTATTCCCCTGATGTTAATCGGGTCTTGATTCGCTTGACGCTGCTG” gave a binding signal of 5.15 z-score.
As to “CCGATTAACATCACACCCCAACATGATGTTAATCGGGTCTTGATTCGCTTGACGCTGCTG”, the binding signal was 1.05 z-score.
Regarding “CCGATTAACATCACAGGAATTTCTGATGTTAATCGGGTCTTGATTCGCTTGACGCTGCTG”, the binding signal came to 1.08 z-score.
The value for “CCGATTAACATCAAATTTCCAGGTGATGTTAATCGGGTCTTGATTCGCTTGACGCTGCTG” was 1.2 z-score; that for “CCGATTAACATCACCCATTCCCCTGATGTTAATCGGGTCTTGATTCGCTTGACGCTGCTG” was 5.05 z-score; that for “CCGATTAACATCAGGCGGTAAGGTGATGTTAATCGGGTCTTGATTCGCTTGACGCTGCTG” was 1.29 z-score.
The sequence “CCGATTAACATCAACGTTTCCCCTGATGTTAATCGGGTCTTGATTCGCTTGACGCTGCTG” gave a binding signal of 5.04 z-score.
Regarding “CCGATTAACATCAGGAAAGTACCTGATGTTAATCGGGTCTTGATTCGCTTGACGCTGCTG”, the binding signal is 5.16 z-score.
Next, “CCGATTAACATCAGTGATTAAGGTGATGTTAATCGGGTCTTGATTCGCTTGACGCTGCTG”: 1.25 z-score; “CCGATTAACATCACGGCAATCCCTGATGTTAATCGGGTCTTGATTCGCTTGACGCTGCTG”: 1.12 z-score.
As to “CCGATTAACATCAGGGGATAATATGATGTTAATCGGGTCTTGATTCGCTTGACGCTGCTG”, the binding signal is 4.49 z-score.
As for “CCGATTAACATCACAAAAAATTTTGATGTTAATCGGGTCTTGATTCGCTTGACGCTGCTG”, the binding signal came to 1.65 z-score.
The sequence “CCGATTAACATCAACCCCGTTTCTGATGTTAATCGGGTCTTGATTCGCTTGACGCTGCTG” returned a binding signal of 1.79 z-score.
“CCGATTAACATCACCGGAAATCCTGATGTTAATCGGGTCTTGATTCGCTTGACGCTGCTG” came in with a binding signal of 1.78 z-score.
The sequence “CCGATTAACATCACAGATTTCCCTGATGTTAATCGGGTCTTGATTCGCTTGACGCTGCTG” displayed a binding signal of 4.4 z-score.
Consider “CCGATTAACATCACGGACACCCCTGATGTTAATCGGGTCTTGATTCGCTTGACGCTGCTG”, for which the binding signal was found to be 1.06 z-score.
“CCGATTAACATCAGTATTCCCCATGATGTTAATCGGGTCTTGATTCGCTTGACGCTGCTG” returned a binding signal of 5.14 z-score.
The value for “CCGATTAACATCAGGAAAGTCCATGATGTTAATCGGGTCTTGATTCGCTTGACGCTGCTG” was 1.14 z-score; that for “CCGATTAACATCAGGGCATTACCTGATGTTAATCGGGTCTTGATTCGCTTGACGCTGCTG” was 1.4 z-score; that for “CCGATTAACATCAGGGAGAGCCCTGATGTTAATCGGGTCTTGATTCGCTTGACGCTGCTG” was 2.37 z-score.
Turning to “CCGATTAACATCATCTTTTTACTTGATGTTAATCGGGTCTTGATTCGCTTGACGCTGCTG”, the binding signal was 1.01 z-score.
“CCGATTAACATCAGGAAATTTCATGATGTTAATCGGGTCTTGATTCGCTTGACGCTGCTG” registered a binding signal of 1.06 z-score.
The sequence “CCGATTAACATCAGGGAGACCCCTGATGTTAATCGGGTCTTGATTCGCTTGACGCTGCTG” gave a binding signal of 3.48 z-score.
The value for “CCGATTAACATCAACGGTGGAAATGATGTTAATCGGGTCTTGATTCGCTTGACGCTGCTG” was 1.15 z-score; that for “CCGATTAACATCACGGAAATTTCTGATGTTAATCGGGTCTTGATTCGCTTGACGCTGCTG” was 1.83 z-score.
The sequence “CCGATTAACATCAATTAGGTGGGTGATGTTAATCGGGTCTTGATTCGCTTGACGCTGCTG” came in with a binding signal of 1.64 z-score.
In turn, “CCGATTAACATCACCAAATTTCCTGATGTTAATCGGGTCTTGATTCGCTTGACGCTGCTG” returned a binding signal of 1.31 z-score.
The sequence “CCGATTAACATCAGCTGAGTAGGTGATGTTAATCGGGTCTTGATTCGCTTGACGCTGCTG” registered a binding signal of 1.45 z-score.
In the case of “CCGATTAACATCAATAAATTCCCTGATGTTAATCGGGTCTTGATTCGCTTGACGCTGCTG”, the binding signal is 5.11 z-score.
Consider “CCGATTAACATCAATGGGATTCCTGATGTTAATCGGGTCTTGATTCGCTTGACGCTGCTG”, for which the binding signal was 1.23 z-score.
In turn, “CCGATTAACATCACCCAAAGTTTTGATGTTAATCGGGTCTTGATTCGCTTGACGCTGCTG” gave a binding signal of 1.11 z-score.
Regarding “CCGATTAACATCAGGGCAAACCCTGATGTTAATCGGGTCTTGATTCGCTTGACGCTGCTG”, the binding signal amounted to 1.57 z-score.
“CCGATTAACATCAACGGGTCCCTTGATGTTAATCGGGTCTTGATTCGCTTGACGCTGCTG”: the binding signal worked out at 1.31 z-score.
In turn, “CCGATTAACATCAGGGGAACATATGATGTTAATCGGGTCTTGATTCGCTTGACGCTGCTG” came in with a binding signal of 4.06 z-score.
In turn, “CCGATTAACATCAGGGGCCGTAATGATGTTAATCGGGTCTTGATTCGCTTGACGCTGCTG” came in with a binding signal of 1.41 z-score.

The values are drawn from publication PMC5700166.
